Screens: PubChem BioAssay, National Center for Advancing Translational Sciences (NCATS)
This excerpt belongs to a sample that is enriched for hits.
Pf Dd2 inh = Plasmodium falciparum Dd2 growth inhibition. 4.3% of 120,000 active. P. falciparum Dd2 growth, SYBR Green, 72 h. Potency, µM (titrated, usually from 28.9 µM), for inactives: top-dose activity, negative = inhibition, most hits filed as inhibitors; active = well fitted inhibition curve with a large enough effect;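 note: plate controls were DMSO vehicle for no effect and reference drug for full effect; nearly all actives have a fitted effect of over 65% in size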
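Readout: SYBR Green fluorescence, 485 nm excitation, 535 nm emission, after ~16 h lysis at 37C. Before that, Dd2-infected red cells (2.5% hematocrit) grew 72 h with compound, 29 uM top final concentration.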
The depositor's hits bear a star; [ ] = remark or other dose. Potency is the fitted concentration of half-maximal effect.

For CC(C)(C)OC(=O)N1CC(Nc2ccc(O)cc2)C1 the results were Pf Dd2 inh 11µM*.
`CCc1noc(-c2cn(C3CCN(C(=O)c4sccc4C)C3)nn2)n1` (stereo unspecified) gave Pf Dd2 inh -25%.
For O=C1NCCOCCN(C(=O)NC2CCCCC2)[C@@H]2CCCC[C@H]12 the results were Pf Dd2 inh 11%.
COC(=O)[C@@H]1Cc2nc[nH]c2CN1Cc1ccc(C(=O)O)cc1 was read as Pf Dd2 inh 36%[44.1 µM].
Screening COCCn1ncc(N2CCCC(CC(=O)N(C)Cc3ccccc3)C2)cc1=O (stereo unspecified) returned Pf Dd2 inh -20%.
`CC(C)(C)CC(=O)N1CCN2C(=O)c3cc(-c4cccc(C(F)(F)F)c4)ccc3NC(=O)[C@H]2C1` gave Pf Dd2 inh inactive.
Screening Cc1ccc(OCCSc2nc3ccc(NC(=O)COc4ccc(F)cc4)cc3s2)cc1 returned Pf Dd2 inh 19%.
For O=C(c1ccoc1)N1CCC(c2n[nH]c(=O)n2Cc2ccc(F)cc2)CC1 the results were Pf Dd2 inh 19%.
Cc1ccc(C)c(NC(=O)CN2C(=O)C(C)(C)c3ccccc32)c1 was read as Pf Dd2 inh 10%.
`CC1=C[C@@H](CC#N)[C@H](C(C)C)C[C@H]1CC(=O)NCc1ccc(F)cc1` gave Pf Dd2 inh inactive.
CCCSCCCNC(=O)c1ccc2c(c1)sc1nc(-c3ccc(OCC)cc3)cn12 was read as Pf Dd2 inh 3.5µM*.
Screening Cc1ccc(NC(=O)N2CCC3(CC2)C(=O)N(CC(=O)N2CCCC2)CN3c2ccccc2)cc1 returned Pf Dd2 inh 7.1µM*.
`COc1ccc(OC)c(NC(=O)c2nnn3c2COC(c2ccc(Cl)cc2)C3)c1` (stereo unspecified) gave Pf Dd2 inh -14%.
CNC(=O)N1C[C@@H](CN(C)C)[C@H](NC(=O)CC2CCCC2)C1 was read as Pf Dd2 inh 18%.
`COCCN1CCNc2nc(CNc3ccon3)n(Cc3ccccc3)c2C1=O` gave Pf Dd2 inh 11µM*.
`Cc1cccc(NC(=O)Nc2ccc(C)n(CC(=O)NCCN3CCCCC3)c2=O)c1` gave Pf Dd2 inh -19%.
Screening Cc1ccc(S(=O)(=O)N2CCn3c(nn(CC4CC4)c3=O)C2)c(C)c1 returned Pf Dd2 inh -17%.
CCOC(=O)c1ccc(N2C(=O)c3n[nH]c(-c4cccs4)c3C2c2cccc(OC)c2)cc1 (stereo unspecified) was read as Pf Dd2 inh 3.5µM*.
For COCCN1CCNc2nc(COc3ccc(Oc4ccccc4)cc3)n(Cc3ccccc3)c2C1=O the results were Pf Dd2 inh -9%.
Screening O=C(c1cccc(Cl)c1)N1CCC2(CC1)C(=O)NCN2Cc1ccc(Cl)cc1 returned Pf Dd2 inh -11%.
COc1ccc(CCNC(=O)c2ccc3c(c2)ncn3-c2ccc(C(C)C)cc2)cc1OC was read as Pf Dd2 inh 11µM*.
`CC(=O)NCC(=O)N1Cc2ccccc2CC2(CCN(Cc3ccccc3)C2)C1` (stereo unspecified) gave Pf Dd2 inh -18%.
`COc1cccc(CN2CCC3(CC2)C(=O)NCN3Cc2ccc(Cl)cc2)c1` gave Pf Dd2 inh -17%.
Screening CCOc1ccc(CN2C(=O)c3ccccc3Sc3ccc(C(=O)N4CCN(C)CC4)cc32)cc1 returned Pf Dd2 inh 0.13µM*.
`Cc1cn(CC(=O)N2CCOCC(O)C2)c(=O)[nH]c1=O` (stereo unspecified) gave Pf Dd2 inh 2%.
For CCN(Cc1ccncc1)C(=O)c1cc(-c2cnc(C)nc2)nc2c(C)cccc12 the results were Pf Dd2 inh -21%.
Screening CNC(=O)CCn1ncc2cc(OC3CCc4cccc(-c5ccnc(OC)c5)c43)ccc21 (stereo unspecified) returned Pf Dd2 inh -7%.
For O=C(N[C@H]1C[C@H]2C(=O)Nc3ccccc3C(=O)N2C1)c1cccnc1 the results were Pf Dd2 inh 15%[44.1 µM].
`CN(Cc1cccnc1)C1CCCc2ccccc21` (stereo unspecified) gave Pf Dd2 inh 5µM*.
For Cc1oc2c(c1C(=O)N1CCOCC1)CN(C(=O)c1ccncc1)CC2 the results were Pf Dd2 inh -28%.
`COC(=O)COc1ccc(-c2nnc(Nc3ccc(O)cc3)c3ccccc23)cc1` gave Pf Dd2 inh inactive.
O=C1CCC2(CCCO2)CCN1Cc1cccc(F)c1 (stereo unspecified) was read as Pf Dd2 inh 10%.
`O=C(CSCc1ccc(F)cc1)N1CCc2c([nH]c3ccccc23)C1c1ccc(Cl)cc1` (stereo unspecified) gave Pf Dd2 inh -9%.
For CCCCn1cc(S(=O)(=O)c2cccc(C)c2)c(=O)c2cc(F)c(N3CCOCC3)cc21 the results were Pf Dd2 inh -28%.
For O=[S+]1([O-])NCC2(CCN(Cc3ccc(OC(F)(F)F)cc3)C2)Nc2ccccc21 (stereo unspecified) the results were Pf Dd2 inh -12%.
`Cc1ccc(NC(=O)CN2C(=O)C3(SCC(=O)N3c3ccc(F)c(F)c3)c3ccccc32)c(C)c1` (stereo unspecified) gave Pf Dd2 inh 14µM*.
For Cc1cccc(NC(=O)C2(C)CCCCC(=O)N2)c1 (stereo unspecified) the results were Pf Dd2 inh 4%.
Screening CS(=O)(=O)NC[C@H]1Cn2c(-c3ccc(F)cc3)cnc2CO1 returned Pf Dd2 inh -4%[44.1 µM].
For COc1cccc(S(=O)(=O)N2CCC(Cc3nncn3C)C2)c1 (stereo unspecified) the results were Pf Dd2 inh 32%.
CCOc1ccc(N(CC)C(=O)CCc2nc(-c3ccccc3F)no2)cc1 was read as Pf Dd2 inh 47%[0.594 µM].
`Cc1cc(F)ccc1OC1CN([S+](=O)([O-])c2ccccc2)C1` gave Pf Dd2 inh inactive.
`Cc1cccc(N2CCN(C(=O)CCc3c(C)nc4c(c3C)c(=O)n(C)c(=O)n4C)CC2)c1C` gave Pf Dd2 inh 20%.
For CCCn1cc(S(=O)(=O)c2ccc(OCC)cc2)c(=O)c2cc(C)ccc21 the results were Pf Dd2 inh -13%.
Screening CN(C)c1cccc(C(=O)N2CCC[C@H]2c2nc(-c3ccc(F)cc3)no2)c1 returned Pf Dd2 inh 17%.
`CCOC(=O)C1CCCN(S(=O)(=O)c2ccc3c(c2)oc(=O)n3C)C1` (stereo unspecified) gave Pf Dd2 inh -2%.
`COc1cccc(N2CC(C(=O)NCC3CC3)NC2=O)c1` (stereo unspecified) gave Pf Dd2 inh 9%[44.1 µM].
For COc1ccc(N2C(=O)CCSC23C(=O)N(Cc2ccc(F)cc2)c2ccccc23)cc1 (stereo unspecified) the results were Pf Dd2 inh -13%.
For CC(=O)Nc1ccc(C(=O)N[C@@H]2CCOC[C@H]2OCc2ccccn2)cc1 the results were Pf Dd2 inh -8%.
Screening COc1ccccc1CC(=O)N1CCCc2ncc(C(=O)NCc3cccc(Cl)c3)cc21 returned Pf Dd2 inh inactive.
CC(=O)Nc1ccc(S(=O)(=O)N2C[C@@H]3C[C@H](C2)c2ccc(-c4ccccc4C)c(=O)n2C3)cc1 was read as Pf Dd2 inh inactive.
For COc1ccc(NC(=O)CSc2cn(CC(=O)N3CCOCC3)c3ccccc23)cc1OC the results were Pf Dd2 inh 13%.
`COc1ccccc1CN1C[C@@H]2C(=O)N(Cc3ccc4c(c3)OCO4)C(=O)[C@@H]2C1` gave Pf Dd2 inh 12%.
Screening Cn1c(SCC(=O)Nc2nc3ccccc3s2)ncc(C(=O)Nc2ccc(Cl)cc2)c1=O returned Pf Dd2 inh 30%.
`C[C@H]1CCCN1C(=O)c1nnc(COc2ccc(Cl)cc2)n1-c1ccccc1` gave Pf Dd2 inh -12%[44.1 µM].
